Assay outcomes deposited in PubChem by National Center for Advancing Translational Sciences (NCATS).
Shown are actives, neighbours in structure and some others; about 19% of the full set was active somewhere.
TGFb inhibitor: TGF-b pathway inhibition; Potency, µM (top dose mostly 46.1 µM), without a hit: at the top dose activity, negative = inhibition, usual class: inhibitors; AID 588855; HepG2 CAGA-GFP TGF-b/SMAD3 reporter, GFP fluorescence, 18 h; TGF-beta stimulated, 500 pg/mL final; 1.2% of 410,000 active; note: potency is the fitted concentration of half-maximal effect; % is set by controls: 0 for no effect and ±100 for the full control effect; nearly all actives have a fitted effect of over 65% in size
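HEPG2 CAGA-GFP cells (1000/well, DMEM with 1% FBS) were pre-incubated 2 h at 37 degrees C, given compound by pin tool, then stimulated with TGF-beta at 500 pg/mL final for 18 h before per-cell GFP fluorescence imaging.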
TDP1 cell CPT: DT40-hTDP1 cell growth loss with CPT; Potency, µM (highest dose often 46.2 µM), for the others: top-dose activity change, negative = growth inhibition, usual class: inhibitors; 12% of 420,000 active; chicken DT40 Tdp1-/-;hTDP1 cells + 20 nM CPT, ATP luminescence, 48 h; note: potency is the fitted concentration of half-maximal effect; % is set by controls: 0 for no effect and ±100 for the full control effect; nearly all actives have a fitted effect of over 55% in size
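Cell growth measured by CellTiter-Glo luminescence after a minimum 48 h, 37 C compound exposure with 20 nM CPT in Tdp1-knockout DT40 cells stably expressing hTDP1, seeded 400/well; qHTS titration format.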
S-ASM inh: inhibitors of human secretory acid sphingomyelinase. P17405. placental ASM, HMU-PC fluorogenic substrate, 60 min. Potency, µM (titrated, usually from 57.5 µM), inactives show at the highest dose activity change, negative = inhibition, most hits filed as inhibitors. 0.006% of 340,000 active. AID 504937; note: potency is the fitted concentration of half-maximal effect
Target sequence (P17405 47-631 limits assumed): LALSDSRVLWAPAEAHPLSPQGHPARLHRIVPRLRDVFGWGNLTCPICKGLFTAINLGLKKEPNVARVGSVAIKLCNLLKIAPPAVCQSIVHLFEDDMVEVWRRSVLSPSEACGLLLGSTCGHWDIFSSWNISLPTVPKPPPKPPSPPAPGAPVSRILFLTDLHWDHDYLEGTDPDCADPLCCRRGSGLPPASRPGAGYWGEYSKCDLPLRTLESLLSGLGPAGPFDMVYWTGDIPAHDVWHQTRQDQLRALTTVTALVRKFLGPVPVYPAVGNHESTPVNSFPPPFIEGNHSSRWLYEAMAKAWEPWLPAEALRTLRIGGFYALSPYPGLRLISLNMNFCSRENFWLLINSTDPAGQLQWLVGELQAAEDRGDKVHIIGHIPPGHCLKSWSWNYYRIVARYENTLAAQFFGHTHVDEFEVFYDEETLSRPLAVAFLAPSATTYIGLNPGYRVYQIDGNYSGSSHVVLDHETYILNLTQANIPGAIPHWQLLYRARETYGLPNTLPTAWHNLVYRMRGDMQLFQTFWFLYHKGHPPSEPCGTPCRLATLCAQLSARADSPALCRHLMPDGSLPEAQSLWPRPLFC
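Human placenta-derived ASM preincubated with compound 10 min at room temperature, then reacted with 9 uM (final) fluorogenic HMU-PC substrate for 60 min at 37 C. Stop solution raises pH to 10; fluorescence read at Ex 386/Em 447 nm.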
IL-1B inflam inh: inhibitors of inflammasome signaling (IL-1 beta secretion); AID 743279; activity change, % at 57.5 µM; THP-1 LPS/ATP IL-1B secretion, AlphaLISA, 16 h; active compounds read low; 4.7% of 360,000 active; in the data active = activity change below about -50%; inconclusive = mostly about -30% to -49%; note: % is set by controls: 0 for no effect and ±100 for the full control effect
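Secreted IL-1B measured by AlphaLISA bead assay after 16 h compound exposure of THP-1 cells; compounds (final up to 57.5 uM) added 1 h before LPS (250 ng/mL) and ATP (1.25 mM) stimulation; lower signal means less secretion.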
DT40 TDP1 no CPT: qHTS for Inhibitors of human tyrosyl-DNA phosphodiesterase 1 (TDP1): qHTS in cells in absence of CPT. DT40 Tdp1-/- hTDP1 cells, no CPT, ATP luminescence, 48 h. Potency, µM (doses to about 46.2 µM), without a hit: at the top dose activity change, negative = growth inhibition, hits mostly inhibitors. 15% of 420,000 active. AID 686978, 2013; note: potency is the fitted concentration of half-maximal effect; % is set by controls: 0 for no effect and ±100 for the full control effect; nearly all actives have a fitted effect of over 55% in size
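Compound effects on proliferation are scored in DT40 Tdp1-/-;hTDP1 cells in the absence of CPT. ATP levels (CellTiter-Glo luminescence) are recorded after a ≥48 hr, 37 °C incubation.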
HepG2 viability: counter-screen for TGF-b inhibitors: cytotoxicity in HepG2 cells. AID 588856. 0.76% of 410,000 active. HepG2 CAGA-GFP viability, ATP luminescence, 18 h. Potency, µM (series often up to 46.1 µM), for inactives: at the highest dose activity change, negative = cytotoxicity, usual class: cytotoxic; note: potency is the fitted concentration of half-maximal effect
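HepG2 CAGA-GFP cells (1000/well, DMEM with 1% FBS) received compound, then TGF-beta at 500 pg/mL final, and were incubated 18 hours at 37 degrees C. Viability was read by CellTiter-Glo luminescence. Media-only wells were set as complete cell-killing and DMSO as no toxicity.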
An asterisk follows results filed as active; i = inactive; ? = inconclusive; . = no result shown. Unless noted, calls come from the whole dose curve; as a rule, active = well fitted curve in the direction sought with a large enough effect; inconclusive = small, poorly fitted or top-dose-only effect, or another doubt; inactive = no such curve, though single readings can be large; an effect the other way counts as inactive or inconclusive.

SMILES	TGFb inhibitor	TDP1 cell CPT	S-ASM inh	IL-1B inflam inh	DT40 TDP1 no CPT	HepG2 viability
COc1ccc(NCc2cc3cc4c(cc3n(CC(=O)Nc3ccccc3)c2=O)OCO4)cc1	-5.6%	5.17µM*	.	.	4.11µM*	-10.0%
Cc1ccc(NC(=O)CN2CCCN(Cc3cc(C)ccc3C)S2(=O)=O)c(Cl)c1	?	18.4µM*	.	.	?	-24.4%
O=C(NCC1CC1)C1Cc2c(-c3cccc(F)c3)ccnc2O1 (centres undefined)	-4.7%	-8.4%	.	-14.4	?	-3.0%
CCOC(=O)c1cc(-c2ccccc2)n(CCC(=O)NC(C)CC)c1C (centres undefined)	-7.0%	-28.4%	0.1%	?	-18.4%	-3.2%
CCOC1=C2[C@@H](CN(S(=O)(=O)c3ccc(C)cc3)[C@H]2c2ccccc2Cl)[C@H]2C(=O)N(Cc3ccccc3)C(=O)[C@H]2C1	?	18.4µM*	.	-15.2	14.6µM*	-13.1%
CCOC(=O)c1cnc(-n2nc(C)cc2C)nc1NCc1ccccc1	?	3.26µM*	-2.7%	-111.4*	5.17µM*	-37.6%
Cc1cccc2nc3ccccc3cc12	-15.6%	14.5%	246.6%	-25.3	-16.6%	3.0%
CC(=O)c1ccccc1NC(=O)COC(=O)CCC1CCCC1	0.8%	-1.6%	-5.4%	31.0	-3.8%	10.1%
CCNC(=O)c1cc(NC(=O)COC)cc2nc(-c3ccncc3)n(C)c12	.	?	.	.	-14.8%	.
COc1cc(/C=N/Nc2nncn2N)ccc1OCc1c(C)no[n+]1[O-]	7.08µM*	?	0.4%	22.6	-29.6%	10µM*
CCOC(=O)NN=C1CCC(c2ccccc2)CC1 (centres undefined)	19.8%	?	6.1%	7.7	21.7%	16.3%
O=S(=O)(NCc1ccccc1Cl)c1ccc(-n2cccn2)cc1	?	?	-1.1%	-6.5	-16.7%	-27.5%
COc1ccc(Cn2c(=O)c3cccnc3n(Cc3cccc(OC)c3)c2=O)cc1	-3.3%	-28.0%	.	.	?	-12.8%
CN1CCN(c2c([N+](=O)[O-])cnc3ccccc23)CC1	0.1%	4.5%	-0.3%	10.1	-25.8%	2.2%
COc1ccc(CCNC(=O)c2cc3sccc3n2Cc2ccc(Cl)cc2)cc1OC	-1.3%	13µM*	.	.	14.6µM*	-14.8%
CN(C)c1ncnc2ccc(-c3ccoc3)cc12	.	18.4µM*	.	.	?	.
O=C(Nc1nc(-c2cccc3ccccc23)cs1)c1ccc2c(c1)S(=O)(=O)c1ccccc1C2=O	-1.6%	18.4µM*	-1.3%	22.1	9.2µM*	4.0%
CCCN1C(=O)c2[nH]nc(-c3ccccc3)c2C1c1cccc(O)c1 (centres undefined)	-6.8%	18.4µM*	.	.	23.1µM*	3.8%
COc1ccc(NC(=O)c2cc(C)nc3ccccc23)cc1S(=O)(=O)N1CCOCC1	8.8%	-0.3%	0.6%	-17.2	3.0%	-13.2%
Cc1ccc(S(=O)(=O)N2CCC(C(=O)N(C)C3CCS(=O)(=O)C3)CC2)cc1 (centres undefined)	0.0%	23.1µM*	-1.0%	23.9	?	-29.3%
CCOCCCn1c(=NC(=O)c2cccnc2)c(C(=O)OCC)cc2c(=O)n3ccccc3nc21	0.3%	?	i	-6.7	?	1.8%
COc1ccc(OC)c(NC(=O)Nc2nc(C(N)C(C)C)cs2)c1 (centres undefined)	7.2%	?	.	-63.5*	?	-48.1%
COc1ccccc1C(=O)N/C(=C\c1cn(S(=O)(=O)N(C)C)c2ccccc12)C(=O)N1CCN(C)CC1	9.4%	25.9µM*	.	?	?	10.9%
Cc1cc(NC(=O)CSc2nc(C)c(C)n2CC(C)C)no1	21.3%	-25.2%	-3.0%	-0.9	?	-9.5%
CN(C)CCNc1nc2c(c(=O)[nH]c(=O)n2C)n1CCOc1ccccc1	-6.9%	?	-1.2%	-14.0	-19.0%	-5.2%
